# Assay results taken from ChEMBL document CHEMBL2218924, “A broad activity screen in support of a chemogenomic map for kinase signalling research and drug discovery” (Biochem J, 2013).
# Experiments:
# [1] = target: T1, Inhibitor of nuclear factor kappa-B kinase subunit alpha (Homo sapiens) (UniProt O15111); conditions: at 1 µM
# T1 sequence (whole entry): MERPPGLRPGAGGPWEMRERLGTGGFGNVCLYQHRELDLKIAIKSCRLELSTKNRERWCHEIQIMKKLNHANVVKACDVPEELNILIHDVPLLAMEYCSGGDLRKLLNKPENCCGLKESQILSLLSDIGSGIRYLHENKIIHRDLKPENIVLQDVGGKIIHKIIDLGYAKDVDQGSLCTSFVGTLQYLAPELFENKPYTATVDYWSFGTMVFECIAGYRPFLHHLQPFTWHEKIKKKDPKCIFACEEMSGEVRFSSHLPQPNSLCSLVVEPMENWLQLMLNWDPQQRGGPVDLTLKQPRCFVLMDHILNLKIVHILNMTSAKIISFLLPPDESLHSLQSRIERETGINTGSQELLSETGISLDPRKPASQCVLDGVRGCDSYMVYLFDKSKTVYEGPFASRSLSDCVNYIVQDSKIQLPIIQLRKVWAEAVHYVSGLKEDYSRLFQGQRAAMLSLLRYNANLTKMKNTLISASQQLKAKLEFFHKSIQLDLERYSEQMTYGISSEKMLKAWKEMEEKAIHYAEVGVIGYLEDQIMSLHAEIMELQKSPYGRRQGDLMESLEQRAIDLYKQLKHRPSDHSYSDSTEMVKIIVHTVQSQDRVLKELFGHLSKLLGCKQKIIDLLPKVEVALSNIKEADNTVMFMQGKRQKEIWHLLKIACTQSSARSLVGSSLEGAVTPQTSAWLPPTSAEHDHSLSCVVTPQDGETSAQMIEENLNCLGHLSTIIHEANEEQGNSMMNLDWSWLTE
# [2] = target: T1, Inhibitor of nuclear factor kappa-B kinase subunit alpha (Homo sapiens); conditions: at 10 µM
# [3] = target: T2, Inhibitor of nuclear factor kappa-B kinase subunit beta (Homo sapiens) (UniProt O14920); conditions: at 1 µM
# T2 sequence (whole entry): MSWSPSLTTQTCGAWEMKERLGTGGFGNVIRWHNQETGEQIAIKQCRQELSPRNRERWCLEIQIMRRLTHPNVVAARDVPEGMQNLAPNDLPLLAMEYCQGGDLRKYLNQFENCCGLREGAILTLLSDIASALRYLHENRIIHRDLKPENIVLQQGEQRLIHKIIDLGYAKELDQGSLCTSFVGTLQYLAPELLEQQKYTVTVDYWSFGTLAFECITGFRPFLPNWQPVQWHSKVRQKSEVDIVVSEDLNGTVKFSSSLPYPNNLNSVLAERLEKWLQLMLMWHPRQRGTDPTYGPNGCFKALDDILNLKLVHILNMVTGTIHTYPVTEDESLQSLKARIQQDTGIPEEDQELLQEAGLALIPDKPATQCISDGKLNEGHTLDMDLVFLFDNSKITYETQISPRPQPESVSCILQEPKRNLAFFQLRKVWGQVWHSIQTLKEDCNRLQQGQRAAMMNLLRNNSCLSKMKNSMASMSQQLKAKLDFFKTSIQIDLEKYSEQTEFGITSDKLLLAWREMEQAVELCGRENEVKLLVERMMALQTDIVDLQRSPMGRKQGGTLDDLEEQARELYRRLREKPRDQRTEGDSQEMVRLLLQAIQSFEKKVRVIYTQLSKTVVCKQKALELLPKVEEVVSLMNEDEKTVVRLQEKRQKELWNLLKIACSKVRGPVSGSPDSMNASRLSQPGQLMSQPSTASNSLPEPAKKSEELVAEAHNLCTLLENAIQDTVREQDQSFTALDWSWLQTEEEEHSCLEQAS
# [4] = target: T2, Inhibitor of nuclear factor kappa-B kinase subunit beta (Homo sapiens); conditions: at 10 µM
# [5] = target: Insulin receptor (Homo sapiens) (UniProt P06213); conditions: at 1 µM
# [6] = target: Insulin receptor (Homo sapiens) (UniProt P06213); conditions: at 10 µM
# [7] = target: Insulin receptor (Homo sapiens) (UniProt P06213); conditions: at 1 µM; remark: listed apart in the source
# [8] = target: Insulin receptor (Homo sapiens) (UniProt P06213); conditions: at 10 µM; remark: listed apart in the source
# [9] = target: Interleukin-1 receptor-associated kinase 1 (Homo sapiens) (UniProt P51617); conditions: at 1 µM
# [10] = target: Interleukin-1 receptor-associated kinase 1 (Homo sapiens) (UniProt P51617); conditions: at 10 µM
# Chain of Insulin receptor (Homo sapiens) (P06213 28-758 limits assumed): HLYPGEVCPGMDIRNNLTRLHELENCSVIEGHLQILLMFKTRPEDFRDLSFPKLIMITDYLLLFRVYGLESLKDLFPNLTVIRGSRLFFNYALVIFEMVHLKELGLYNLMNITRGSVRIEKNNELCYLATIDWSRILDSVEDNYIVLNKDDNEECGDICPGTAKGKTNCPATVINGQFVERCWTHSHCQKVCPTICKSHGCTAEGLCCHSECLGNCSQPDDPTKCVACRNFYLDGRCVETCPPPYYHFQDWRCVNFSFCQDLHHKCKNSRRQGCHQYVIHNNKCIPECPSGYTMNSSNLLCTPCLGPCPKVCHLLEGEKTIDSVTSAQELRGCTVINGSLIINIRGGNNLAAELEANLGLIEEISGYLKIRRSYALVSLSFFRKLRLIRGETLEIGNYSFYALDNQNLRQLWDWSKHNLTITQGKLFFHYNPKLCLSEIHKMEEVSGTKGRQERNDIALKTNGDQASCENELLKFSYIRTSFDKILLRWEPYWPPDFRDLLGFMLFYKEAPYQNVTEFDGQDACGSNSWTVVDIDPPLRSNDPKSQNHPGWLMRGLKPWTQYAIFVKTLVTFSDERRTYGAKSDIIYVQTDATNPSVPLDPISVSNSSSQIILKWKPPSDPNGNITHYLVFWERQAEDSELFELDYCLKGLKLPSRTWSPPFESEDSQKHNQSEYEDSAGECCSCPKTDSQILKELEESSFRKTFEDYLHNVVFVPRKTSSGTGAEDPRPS
# Chain of Insulin receptor (Homo sapiens) (P06213 763-1382 limits assumed): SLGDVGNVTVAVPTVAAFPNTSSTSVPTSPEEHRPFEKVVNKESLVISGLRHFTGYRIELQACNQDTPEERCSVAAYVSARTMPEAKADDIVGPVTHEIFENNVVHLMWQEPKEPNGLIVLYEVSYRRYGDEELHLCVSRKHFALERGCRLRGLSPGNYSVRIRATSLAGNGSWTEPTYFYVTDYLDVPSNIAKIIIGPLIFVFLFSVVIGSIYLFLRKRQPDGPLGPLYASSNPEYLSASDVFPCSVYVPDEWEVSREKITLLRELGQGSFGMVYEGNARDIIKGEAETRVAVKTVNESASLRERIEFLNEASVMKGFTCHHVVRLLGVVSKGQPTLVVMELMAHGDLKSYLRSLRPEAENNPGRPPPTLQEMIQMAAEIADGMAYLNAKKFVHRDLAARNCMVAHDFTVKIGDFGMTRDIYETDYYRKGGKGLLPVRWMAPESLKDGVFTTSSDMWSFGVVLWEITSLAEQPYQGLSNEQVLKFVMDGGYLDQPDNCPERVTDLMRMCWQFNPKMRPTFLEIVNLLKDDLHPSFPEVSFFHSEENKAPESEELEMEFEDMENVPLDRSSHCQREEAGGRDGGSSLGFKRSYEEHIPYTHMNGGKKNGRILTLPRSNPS
# Chain of Interleukin-1 receptor-associated kinase 1 (Homo sapiens) (P51617 whole entry, looked up): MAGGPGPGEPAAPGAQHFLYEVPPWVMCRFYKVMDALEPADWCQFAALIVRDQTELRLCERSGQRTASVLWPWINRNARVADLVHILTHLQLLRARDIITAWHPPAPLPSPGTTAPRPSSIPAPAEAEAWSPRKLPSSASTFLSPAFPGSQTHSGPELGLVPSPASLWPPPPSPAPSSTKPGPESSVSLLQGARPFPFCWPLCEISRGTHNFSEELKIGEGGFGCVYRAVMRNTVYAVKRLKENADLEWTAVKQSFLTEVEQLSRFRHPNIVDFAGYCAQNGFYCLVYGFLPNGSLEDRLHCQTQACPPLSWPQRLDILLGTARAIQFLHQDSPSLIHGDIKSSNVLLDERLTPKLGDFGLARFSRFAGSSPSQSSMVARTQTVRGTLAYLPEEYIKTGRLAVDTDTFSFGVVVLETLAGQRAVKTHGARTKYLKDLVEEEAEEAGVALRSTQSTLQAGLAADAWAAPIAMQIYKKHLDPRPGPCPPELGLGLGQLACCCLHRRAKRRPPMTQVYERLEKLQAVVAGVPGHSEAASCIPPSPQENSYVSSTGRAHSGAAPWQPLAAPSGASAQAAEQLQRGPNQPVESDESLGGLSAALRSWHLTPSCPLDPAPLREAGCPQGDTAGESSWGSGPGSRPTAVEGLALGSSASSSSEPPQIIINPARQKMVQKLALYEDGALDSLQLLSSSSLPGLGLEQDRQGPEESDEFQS
Structure (SMILES),residual activity [1],residual activity [2],residual activity [3],residual activity [4],residual activity [5],residual activity [6],residual activity [7],residual activity [8],residual activity [9],residual activity [10]
O=C1Nc2ccc3ncsc3c2/C1=C/c1c[nH]cn1,8%,1%,68%,25%,85%,31%,80%,36%,28%,7%
C[S+]([O-])c1ccc(-c2nc(-c3ccc(F)cc3)c(-c3ccncc3)[nH]2)cc1 (stereo unspecified),113%,96%,104%,101%,94%,129%,103%,98%,108%,97%
c1cc(-c2cnn3cc(-c4ccc(OCCN5CCCCC5)cc4)cnc23)ccn1,,86%,,85%,138%,,,,23%,2%
O=C1c2ccccc2-c2nc3nnnn3nc21,,,111%,81%,121%,102%,104%,109%,109%,103%
O=c1[nH]c2ccccc2n1C1CCN(Cc2ccc(-c3nc4cc5[nH]cnc5cc4nc3-c3ccccc3)cc2)CC1,118%,109%,101%,102%,119%,75%,103%,98%,103%,88%
COc1cc2ncnc(Nc3ccc(OCc4ccccc4)cc3)c2cc1OC,105%,99%,117%,103%,115%,98%,102%,104%,81%,102%
CCn1cnc2c(Nc3cccc(Cl)c3)nc(N[C@@H]3CCCC[C@@H]3N)nc21,99%,89%,,93%,,,70%,34%,85%,64%
O=C1NC(=O)c2c1c1c3ccccc3n3c1c1c2c2ccccc2n1C1CCC3O1,93%,73%,,,94%,79%,100%,88%,,
CC(C)[C@H](CO)Nc1nc(Nc2cccc(Cl)c2)c2ncn(C(C)C)c2n1,,,116%,,81%,33%,34%,4%,81%,23%
COc1ccc2c(c1)/C(=C/c1cnc[nH]1)C(=O)N2,74%,23%,,59%,,,,,,37%
CCc1nc(-c2ccc(OC)cc2)[nH]c1-c1ccncc1,100%,104%,119%,112%,,,,,,
COc1cc(OC)c(/C=C2\C(=O)Nc3ccccc32)c(OC)c1,,,,,82%,86%,98%,91%,100%,103%
COc1ccc2c(c[n+](C)c3c4cc5c(cc4ccc23)OCO5)c1OC,97%,83%,,84%,,130%,99%,84%,96%,83%
CC(C)(C)c1cc(C=C(C#N)C#N)cc(Br)c1O,101%,99%,98%,99%,122%,108%,109%,105%,117%,107%
COC(=O)[C@@]1(O)C[C@H]2O[C@]1(C)n1c3ccccc3c3c4c(c5c6ccccc6n2c5c31)C(=O)NC4,2%,3%,17%,3%,42%,20%,7%,0%,1%,0%
O=[N+]([O-])/C=C/c1ccc2c(c1)OCO2,91%,94%,98%,95%,117%,85%,96%,102%,95%,83%
N/C(=N\[N+](=O)[O-])N/N=C\c1ccc(-c2cccc([N+](=O)[O-])c2)o1,,,,99%,,,,,,
